Consider eight compounds from PubChem BioAssay (EPA / NIEHS).

The source made the active and inactive calls. The calls were made as follows: active = hit-call score of the fitted dose curve at least 0.9, where 1 is the maximum; inactive = score below 0.9.

Assay [1] is described as follows: ATG_E_Box_CIS: Attagene CIS-FACTORIAL HepG2 Assay for human Enhancer Box (E-box) (AID 2282936). The conditions noted are these: HepG2 E-box cis-reporter transcription, actives raise or lower the signal. In outline:
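Cells: HepG2 (human liver), transient MRTU transfection. Exposure 24 h. RNA → oligo(dT) RT → PCR → 6-FAM label → HpaI → CE. Activity fitted both directions relative to DMSO.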

Assay [2] can be described thus: ATG_M_61_CIS: Attagene CIS-FACTORIAL HepG2 Assay for M61 Transcription Factor (Internal Marker) (AID 2282937). The conditions noted are these: HepG2 Attagene CIS-FACTORIAL M61 internal marker reporter; actives raise or lower the signal. In outline: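 Readout: fluorescent reporter mRNA fragments resolved by capillary electrophoresis after RT-PCR. Transiently transfected human HepG2 cells carried MRTU constructs reporting endogenous TF activity; 24 h chemical exposure; gain or loss of signal fitted relative to DMSO.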

Assay [3] in a line: ATG_EGR_CIS: Attagene CIS-FACTORIAL HepG2 Assay for human Early Growth Response 1 (EGR1) (AID 2282938). The conditions noted are these: HepG2 Attagene CIS-FACTORIAL EGR reporter mRNA; actives raise or lower the signal. In outline:
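Read-out: fluorescent reporter-mRNA fragments resolved by capillary electrophoresis after RT-PCR, 24 h post-dose in transiently transfected HepG2. Endogenous transcription-factor activity reported via cis-element-regulated reporter units; gain or loss fitted relative to DMSO.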

Assay [4] can be described thus: ATG_M_19_CIS: Attagene CIS-FACTORIAL HepG2 Assay for M19 Transcription Factor (Internal Marker) (AID 2282939). The conditions noted are these: HepG2 Attagene CIS-FACTORIAL M19 internal marker reporter; actives raise or lower the signal. In short, it runs like this:
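Chemical-treated HepG2 (24 h) with MRTU constructs; reporter transcripts detected by fluorescent RT-PCR fragment analysis on capillary electrophoresis. Internal background marker, DMSO as baseline.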

A short description of assay [5]: ATG_Ets_CIS: Attagene CIS-FACTORIAL HepG2 Assay for human Erythroblast Transformation Specific (ETS) (AID 2282941). Conditions: HepG2 ETS cis-reporter transcription, actives raise or lower the signal. In short, it runs like this:
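Steps: transfect HepG2 with multiple reporter units; treat compound 24 h; isolate RNA, DNase-treat, reverse-transcribe; PCR-amplify, label with 6-FAM, digest with HpaI; separate by capillary electrophoresis. Activity fitted both directions versus DMSO.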

Assay [6] deals with Hepatocyte nuclear factor 3-beta (Homo sapiens) (UniProt Q9Y261). In words: ATG_FoxA2_CIS: Attagene CIS-FACTORIAL HepG2 Assay for human Forkhead box A2 (FOXA2) (AID 2282942). Conditions: HepG2 cis-reporter transcription factor activity, 24 h; actives raise or lower the signal. In short, it runs like this:
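Readout: fluorescent reporter transcripts resolved by capillary electrophoresis after RT-PCR. Transiently transfected HepG2, 24 h compound exposure, endogenous TF activity at cis promoter elements. Gain or loss of signal fitted relative to DMSO.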

Assay [7] is described as follows: ATG_FoxO_CIS: Attagene CIS-FACTORIAL HepG2 Assay for human Forkhead box O (FoxO) (AID 2282943). The conditions noted are these: HepG2 Attagene cis-reporter, FoxO element, mRNA; actives raise or lower the signal. In outline:
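Human hepatoma HepG2 cells carry transiently introduced reporter transcription units controlled by cis promoter elements. Chemical treatment lasted 24 h, and mRNA signal was compared with DMSO.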

A short description of assay [8]: ATG_GATA_CIS: Attagene CIS-FACTORIAL HepG2 Assay for human GATA Binding Protein (AID 2282944). The conditions noted are these: HepG2 GATA cis-element reporter, Attagene multiplex mRNA; actives raise or lower the signal. In short, it runs like this:
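Transfected cis-reporter HepG2 cells were treated with chemicals for 24 hours. Total RNA was then converted to cDNA, amplified with reporter-specific primers and analysed by fluorescent capillary electrophoresis, using DMSO-treated wells as baseline.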

A short description of assay [9]: ATG_GLI_CIS: Attagene CIS-FACTORIAL HepG2 Assay for human Zinc Finger Protein GLI1 (AID 2282945). The conditions noted are these: HepG2, Attagene cis-factorial reporter mRNA, GLI element; actives raise or lower the signal. In short, it runs like this: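 Bidirectional curve fits relative to DMSO, using reporter mRNA levels from RT-PCR plus capillary electrophoresis. Cells were HepG2 transiently carrying cis-regulated reporter constructs, harvested 24 h after dosing.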

A short description of assay [10]: ATG_ISRE_CIS: Attagene CIS-FACTORIAL HepG2 Assay for human Interferon Regulatory Factor 1 (IRF1) binding to an Interferon-Stimulated Response Element (ISRE) (AID 2282948). The conditions noted are these: HepG2 ISRE cis-reporter (Attagene), mRNA transcription readout; actives raise or lower the signal. In short, it runs like this:
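Transfected HepG2 (multiple reporter transcription units, cis elements) dosed 24 h. RNA → oligo(dT) RT → PCR → 6-FAM primer extension → HpaI → CE. DMSO = negative control/baseline.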

A short description of assay [11]: ATG_M_32_CIS: Attagene CIS-FACTORIAL HepG2 Assay for M32 Transcription Factor (Internal Marker) (AID 2282949).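 Also: background control marker of the multiplexed CIS panel rather than a real target.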 Conditions: HepG2 Attagene cis-factorial M32 reporter, mRNA; actives raise or lower the signal. In short, it runs like this: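 HepG2 cells transiently transfected with multiplexed cis-regulated reporter units, dosed 24 h. Reporter mRNA quantified by RT-PCR, 6-FAM labelling, HpaI digestion and capillary electrophoresis; bidirectional fit vs DMSO.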

Assay [12] in a line: ATG_M_06_CIS: Attagene CIS-FACTORIAL HepG2 Assay for M06 Transcription Factor (Internal Marker) (AID 2282950). Conditions: HepG2 Attagene CIS-FACTORIAL M06 internal marker reporter; actives raise or lower the signal. In outline: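 Cells (HepG2, transiently carrying cis-driven reporter units) receive chemical for 24 h before RNA isolation. Reporter cDNA is PCR-amplified, FAM-labelled by primer extension, HpaI-digested and sized on a capillary analyser.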

In assay [13] the target is Hypoxia-inducible factor 1-alpha (Homo sapiens) (UniProt Q16665). In words: ATG_HIF1a_CIS: Attagene CIS-FACTORIAL HepG2 Assay for human Hypoxia Inducible Factor 1 (HIF1A) (AID 2282951). The conditions noted are these: HepG2 Attagene cis-factorial HIF1a reporter transcription; actives raise or lower the signal. In outline: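 RT-PCR/capillary electrophoresis fluorescence readout of reporter transcripts from endogenous-TF-driven cis elements in transfected HepG2 cells, 24 h exposure; activity fitted in both directions against DMSO controls.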

In assay [14] the target is Hepatocyte nuclear factor 6 (Homo sapiens) (UniProt Q9UBC0). In words: ATG_HNF6_CIS: Attagene CIS-FACTORIAL HepG2 Assay for human Hepatocyte Nuclear Factor 6 (HNF6) (AID 2282952). Conditions: HepG2 Attagene cis-factorial HNF6 reporter transcription; actives raise or lower the signal. In outline:
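HepG2 cells transiently transfected with cis-element-driven multiple reporter transcription units, dosed 24 h; reporter mRNA quantified by RT-PCR, FAM primer extension, HpaI digestion and capillary electrophoresis; bidirectional fit versus DMSO baseline.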

Assay [15] deals with Heat shock factor protein 1 (Homo sapiens) (UniProt Q00613). In words: ATG_HSE_CIS: Attagene CIS-FACTORIAL HepG2 Assay for human Heat Shock Transcription Factor 1 (HSE) (AID 2282953). The conditions noted are these: HepG2 HSE cis-reporter, Attagene RNA transcription; actives raise or lower the signal. In short, it runs like this:
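Liver-derived HepG2 cells carry transiently introduced multiple reporter units governed by cis promoters. Reporter RNA measured 24 h post-dose through reverse transcription, PCR amplification, fluorescent labelling and capillary electrophoresis, normalised to DMSO.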

A short description of assay [16]: ATG_MRE_CIS: Attagene CIS-FACTORIAL HepG2 Assay for human Metal Responsive Element (MRE) (AID 2282954). Conditions: HepG2 MRE cis-reporter transcription, Attagene multiplex; actives raise or lower the signal. In outline: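 Transient MRTU transfection of HepG2 (FuGene 6); 24 h dosing; total RNA → oligo(dT) RT, PCR, 6-FAM primer extension, HpaI cut, CE. Bidirectional fit vs DMSO.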

The nature of assay [17]: ATG_PBREM_CIS: Attagene CIS-FACTORIAL HepG2 Assay for human Phenobarbital-responsive Enhancer Module (PBREM) (AID 2282955). Conditions: HepG2 PBREM cis-reporter, Attagene multiplexed transcription; actives raise or lower the signal. In short, it runs like this: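 Reporter mRNA read by RT-PCR, 6-FAM primer extension, HpaI digestion and capillary electrophoresis. Transfected HepG2 cells, 24 h compound exposure. Gain or loss of signal fitted bidirectionally relative to DMSO baseline.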

For assay [18], the target named is Bile acid receptor (Homo sapiens) (UniProt Q96RI1). In words: ATG_IR1_CIS: Attagene CIS-FACTORIAL HepG2 Assay for human Nuclear Receptor Subfamily 1 Group H Member 4 (NR1H4), IR1 submotif (AID 2282946). Conditions: IR1 reporter transcription, actives raise or lower the signal. In outline:
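Cells (human HepG2) carry transiently transfected cis-promoter reporter transcription units. Compounds are incubated 24 h, total RNA is reverse-transcribed and amplified, and labelled fragments are resolved by capillary electrophoresis. Curves use DMSO as baseline.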

The nature of assay [19]: ATG_GRE_CIS: Attagene CIS-FACTORIAL HepG2 Assay for human Glucocorticoid Response Elements (GRE) (AID 2282947). The conditions noted are these: HepG2 GRE cis-reporter, Attagene multiplex mRNA; actives raise or lower the signal. In short, it runs like this:
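Transient MRTU transfection of human HepG2 liver cells; cis-regulated reporters report endogenous factors. 24 h dosing → RNA isolation → RT-PCR → 6-FAM primer extension → HpaI cut → CE fragment analysis. Bidirectional fit, DMSO negative control.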

Assay [20] is described as follows: ATG_ERE_CIS: Attagene CIS-FACTORIAL HepG2 Assay for Estrogen Response Element (ERE) (AID 2282940). The conditions noted are these: HepG2 ERE cis-reporter, Attagene RNA transcript; actives raise or lower the signal. In outline: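 Human liver cells (HepG2) bearing transiently transfected, promoter-regulated reporter units were exposed 24 h. Reporter mRNA induction was detected by capillary electrophoresis of labelled RT-PCR products and fitted bidirectionally to DMSO.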

Hepatocyte nuclear factor 3-beta (Homo sapiens), sequence (Q9Y261 whole entry, looked up): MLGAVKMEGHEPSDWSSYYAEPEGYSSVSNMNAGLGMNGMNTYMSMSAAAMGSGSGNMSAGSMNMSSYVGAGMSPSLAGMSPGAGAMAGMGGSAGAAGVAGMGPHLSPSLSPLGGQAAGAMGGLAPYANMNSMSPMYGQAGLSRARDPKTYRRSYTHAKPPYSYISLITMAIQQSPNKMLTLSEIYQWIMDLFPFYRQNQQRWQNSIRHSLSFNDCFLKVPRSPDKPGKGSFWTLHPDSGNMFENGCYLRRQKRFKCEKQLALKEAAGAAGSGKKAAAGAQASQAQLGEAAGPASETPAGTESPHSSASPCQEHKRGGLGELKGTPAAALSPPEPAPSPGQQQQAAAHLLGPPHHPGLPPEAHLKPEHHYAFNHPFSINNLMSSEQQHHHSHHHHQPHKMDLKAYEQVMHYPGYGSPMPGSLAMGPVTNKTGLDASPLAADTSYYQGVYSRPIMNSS
Hypoxia-inducible factor 1-alpha (Homo sapiens), sequence (Q16665 whole entry, looked up): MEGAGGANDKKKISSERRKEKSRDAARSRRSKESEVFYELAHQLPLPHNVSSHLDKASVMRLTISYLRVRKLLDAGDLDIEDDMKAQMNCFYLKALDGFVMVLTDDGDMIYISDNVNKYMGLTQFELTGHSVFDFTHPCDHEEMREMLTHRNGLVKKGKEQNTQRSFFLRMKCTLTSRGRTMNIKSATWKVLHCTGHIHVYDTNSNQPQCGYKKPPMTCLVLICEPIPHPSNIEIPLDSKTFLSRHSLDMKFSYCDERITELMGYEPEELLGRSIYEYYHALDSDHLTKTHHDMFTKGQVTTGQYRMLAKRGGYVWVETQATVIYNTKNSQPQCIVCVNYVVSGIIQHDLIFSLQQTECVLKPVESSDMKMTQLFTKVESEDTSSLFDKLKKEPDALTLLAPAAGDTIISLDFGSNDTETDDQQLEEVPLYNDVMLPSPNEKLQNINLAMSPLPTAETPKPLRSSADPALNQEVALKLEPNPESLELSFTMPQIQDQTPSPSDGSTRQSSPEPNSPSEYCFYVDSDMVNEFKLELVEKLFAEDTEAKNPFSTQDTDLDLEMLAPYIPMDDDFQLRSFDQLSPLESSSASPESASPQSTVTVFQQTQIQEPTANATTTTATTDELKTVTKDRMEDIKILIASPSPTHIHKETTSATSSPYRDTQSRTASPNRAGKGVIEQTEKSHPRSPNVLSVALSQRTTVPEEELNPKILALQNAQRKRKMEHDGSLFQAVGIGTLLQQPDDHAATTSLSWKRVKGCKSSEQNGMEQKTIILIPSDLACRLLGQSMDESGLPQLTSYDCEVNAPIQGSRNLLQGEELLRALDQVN
Heat shock factor protein 1 (Homo sapiens), sequence (Q00613 whole entry, looked up): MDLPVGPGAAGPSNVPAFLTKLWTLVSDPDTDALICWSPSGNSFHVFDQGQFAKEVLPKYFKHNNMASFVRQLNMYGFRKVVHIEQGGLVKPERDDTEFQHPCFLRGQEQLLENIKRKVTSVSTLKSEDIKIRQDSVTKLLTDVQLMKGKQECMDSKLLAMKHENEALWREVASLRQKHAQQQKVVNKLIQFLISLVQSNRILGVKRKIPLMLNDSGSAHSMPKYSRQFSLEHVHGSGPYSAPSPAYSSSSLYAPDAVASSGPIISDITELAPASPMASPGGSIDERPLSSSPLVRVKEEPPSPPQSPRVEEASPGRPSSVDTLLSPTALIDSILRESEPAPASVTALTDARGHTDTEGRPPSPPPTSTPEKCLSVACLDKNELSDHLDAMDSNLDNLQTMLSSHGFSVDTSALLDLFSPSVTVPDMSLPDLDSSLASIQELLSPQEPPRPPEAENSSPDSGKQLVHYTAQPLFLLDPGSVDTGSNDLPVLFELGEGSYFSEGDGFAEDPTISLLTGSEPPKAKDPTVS
Bile acid receptor (Homo sapiens), sequence (Q96RI1 whole entry, looked up, the tested form may be a part): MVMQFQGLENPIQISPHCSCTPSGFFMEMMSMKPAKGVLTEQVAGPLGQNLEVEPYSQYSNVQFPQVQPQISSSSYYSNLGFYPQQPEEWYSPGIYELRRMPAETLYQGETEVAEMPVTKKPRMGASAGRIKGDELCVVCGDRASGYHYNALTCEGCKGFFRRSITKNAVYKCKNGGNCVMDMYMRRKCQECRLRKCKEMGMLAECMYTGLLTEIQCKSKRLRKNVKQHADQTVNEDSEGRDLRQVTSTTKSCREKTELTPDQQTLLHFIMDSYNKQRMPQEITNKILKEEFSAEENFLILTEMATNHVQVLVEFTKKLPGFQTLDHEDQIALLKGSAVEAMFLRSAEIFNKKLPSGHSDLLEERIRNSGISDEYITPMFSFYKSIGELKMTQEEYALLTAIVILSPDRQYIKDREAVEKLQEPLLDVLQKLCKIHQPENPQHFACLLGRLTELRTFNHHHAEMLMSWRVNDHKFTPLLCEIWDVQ
Hepatocyte nuclear factor 6 (Homo sapiens), sequence (Q9UBC0 whole entry, looked up): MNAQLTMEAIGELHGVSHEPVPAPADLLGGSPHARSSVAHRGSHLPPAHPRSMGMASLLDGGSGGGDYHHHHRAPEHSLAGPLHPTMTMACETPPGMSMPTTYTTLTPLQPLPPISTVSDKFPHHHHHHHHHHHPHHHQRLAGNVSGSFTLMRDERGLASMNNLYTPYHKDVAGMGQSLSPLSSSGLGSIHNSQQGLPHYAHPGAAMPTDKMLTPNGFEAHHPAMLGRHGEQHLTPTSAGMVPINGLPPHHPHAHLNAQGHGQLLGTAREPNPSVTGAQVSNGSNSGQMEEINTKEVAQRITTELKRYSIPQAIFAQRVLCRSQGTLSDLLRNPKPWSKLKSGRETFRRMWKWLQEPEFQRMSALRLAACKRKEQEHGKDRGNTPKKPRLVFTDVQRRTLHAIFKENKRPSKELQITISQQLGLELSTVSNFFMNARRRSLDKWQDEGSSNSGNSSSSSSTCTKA

With `N#CCc1ccc(Cl)cc1Cl`, the result in assay [1], in assay [2], in [3], in assay [4], in assay [5] and in assay [6] was inactive. The call in [7], in assay [8], in [9], in [10], in assay [11] and in assay [12] was inactive. Further, the call in assay [13], in assay [14], in assay [15], in assay [16] and in assay [17] was inactive.
Consider `C=COCCCC`, for which the result in assay [1], in assay [2], in assay [3], in [4], in assay [5] and in assay [6] was inactive. The compound was called inactive in [7], in assay [8], in assay [9], in assay [18], in assay [19] and in [10]. Further, the compound was classed as inactive in assay [11], in [12], in assay [13], in assay [14], in [15] and in assay [16]. Further, the result in [17] was inactive.
As to `NC(=O)c1ccccc1O`, the outcome in assay [1], in assay [2], in assay [3], in [4], in assay [5] and in assay [6] was inactive. The call in [7], in assay [8], in assay [9], in assay [18], in assay [19] and in assay [10] was inactive. In addition, the result in assay [11], in assay [12], in assay [13], in [14], in assay [15] and in assay [16] was inactive.
On to `CCCCCC/C=C/C=O`, for which the outcome in assay [1], in assay [2], in assay [3], in [4], in [5] and in [6] was inactive. The compound was called inactive in assay [7], in assay [8], in assay [9], in assay [19], in [10] and in [11]. Besides, the call in assay [12], in [13], in assay [14], in assay [16] and in assay [17] was inactive.
For the compound `C[Si](C)(CCCN)O[Si](C)(C)CCCN`, the result in assay [1], in [2], in [3], in assay [4], in assay [5] and in assay [6] was inactive. Besides, the compound was called inactive in assay [7], in [8], in assay [9], in [19], in [10] and in assay [11]. For the same compound, the compound was called inactive in assay [12], in assay [13], in assay [14], in assay [15], in assay [16] and in assay [17].
Turning to `OCCNCc1ccccc1`, the outcome in assay [1], in [2], in assay [3], in [4], in [5] and in assay [6] was inactive. The call in assay [7], in assay [8], in assay [9], in [19], in assay [10] and in [11] was inactive. The outcome in assay [12], in assay [13], in [14], in [16] and in assay [17] was inactive.
As a reminder, the AC50 is the midpoint of the concentration-response curve, whichever way the signal moves. Consider `C=CC=CC=CCCCCC`, for which the result in assay [1], in assay [2], in [3], in assay [4], in [5] and in assay [6] was inactive. Also, the compound was called inactive in assay [7], in assay [8], in [9], in assay [19], in assay [10] and in [11]. Besides, the call in [13], in assay [14] and in assay [16] was inactive. Also, the AC50 in assay [18] was 40.4 µM (active).
Consider `CN1C(=O)N(C)C(O)C1O` (configuration not stated), for which the outcome in assay [1], in [2], in assay [3], in assay [4], in assay [20] and in assay [5] was inactive. The compound was called inactive in assay [7], in [9], in [19], in assay [10], in assay [12] and in [13]. Moreover, the call in assay [14], in [16] and in [17] was inactive.
